# Measurements published in PubChem BioAssay AID488841 (Sanford-Burnham Center for Chemical Genomics, 2010).
# In all, about 1,400 compounds went through this assay and about 380 (27%) were called active. Some of the results follow. Values without a mark were called inactive.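 Rule for the calls: active = mean inhibition above 50% across duplicate retests at 10 µM; inactive = the rest.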
# Test: inhibition of NALP1/ASC/caspase-1 reporter signal in yeast, confirmation, NALP1 inhibitor project, S. cerevisiae, luminescence, single concentration (AID 488841);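 note: plate controls were DMSO in galactose medium for no effect and cells in plain SD medium for full effect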
# Conditions: S. cerevisiae NALP1/ASC/Caspase-1 reporter, beta-gal luminescence; at 10 µM; active compounds read high
row,Compound,inhibition
1,Cc1ccc(C(C[N+](=O)[O-])c2c(N)n(C)c(=O)n(C)c2=O)cc1 (configuration not stated),96.2% (active)
2,COc1ccc(/C=C2/CCc3ccccc3C2=O)cc1OC,59.9% (active)
3,O=C(NCCCn1ccnc1)c1ccc(Br)o1,22.2%
4,CCN(CC)S(=O)(=O)c1cccc(C(=O)N[C@H](C(=O)O)C(C)C)c1,33.2%
5,O=C1N/C(=N\N=C\c2cccnc2)SC1Cc1ccc(SC(F)F)cc1 (configuration not stated),24.2%
6,O=C(Nc1nc2ccccc2s1)C1c2ccccc2Oc2ccccc21,45.9%
7,O=C(Nc1ccc2c(c1)CCC2)c1ccccc1,73.4% (active)
8,O=C1OC(/C=C/c2ccc(Cl)cc2)=NC/1=C/c1ccco1,36.4%
9,Cc1ccc(C(C[N+](=O)[O-])c2c(C)[nH]n(-c3ccccc3)c2=O)cc1 (configuration not stated),78.1% (active)
10,CCCCCOc1ccc(Br)cc1CSC(=N)N,57.2% (active)
11,CCCN(Cc1nc(-c2ccc(Cl)cc2)no1)CC1CCCO1 (configuration not stated),53.1% (active)
12,Cc1cc(N2CCOCC2)n2ncc(-c3ccccc3)c2n1,46.7%
13,CN1CCN(C2=C(Cl)C(=O)N(CCc3ccccc3)C2=O)CC1,46.6%
14,CSc1sc(C(=O)N2CCc3ccccc32)cc1S(=O)(=O)C(C)C,20.9%
15,CS(=O)(=O)N(CC(=O)Nc1ccccc1Sc1ccccc1)C1CCCCC1,-0.35%
16,c1ccc(COc2ccc(OCCN3CCCCC3)cc2)cc1,35.1%
17,CCOc1ccc(NC(=O)c2cc3c(C)nc4ccccc4c3o2)cc1,17.3%
18,c1ccc(CCNc2nc(-c3cccnc3)cs2)cc1,32.7%
19,CCOC(=O)CNC(c1ccccc1)c1cc(Br)ccc1NC(=O)CCN1CCOCC1 (configuration not stated),27.6%
20,CC(=O)NS(=O)(=O)c1ccc(NC(=O)CSc2ccccc2)cc1,8.45%
21,CCCc1cc(C(=O)Nc2cccc(Cl)c2)no1,67.2% (active)
22,Cc1cs/c(=N\N=C\c2ccccc2)n1Cc1ccco1,32.1%
23,CCN1/C(=C/c2ccc3cc(C)ccc3[n+]2CC)Sc2ccccc21,101% (active)
24,O=C(CSCc1cnn(-c2ccccc2)c1-n1cccc1)NCc1ccc2c(c1)OCO2,50% (active)

row,Compound,inhibition
1,O=C(CCl)Nc1nc(-c2ccco2)c(-c2ccco2)s1,32.2%
2,O=C(N/N=C/c1cc2c3c(c1O)CCCN3CCC2)c1ccccc1O,25.8%
3,CCOc1ccc(N=c2oc3cc(O)ccc3cc2C(=O)NCC2CCCO2)cc1 (configuration not stated),24.5%
4,CCOC(=O)c1cc(-c2ccc(OC)cc2)nc2c1c(C)nn2CCC#N,49.9%
5,CCN(c1cccc(C)c1)S(=O)(=O)c1cccc(C(=O)O)c1,26.2%
6,Cc1cccc2sc(N(CCCN(C)C)C(=O)CCS(=O)(=O)c3ccccc3)nc12,69.6% (active)
7,O=S(=O)(Nc1ccc(Oc2ncccn2)c(Cl)c1)c1ccc(F)cc1,23%
8,O=C(c1ccc2c(Cl)c3c(nc2c1)CCCC3)N1CCN(c2ccc(F)cc2)CC1,64.8% (active)
9,Cc1ccc2nc(-c3ccc(NC(=O)CN(c4ccccc4C)S(C)(=O)=O)cc3)sc2c1,37.2%
10,Cc1nc2cc(-c3ccc(Cl)cc3)nn2c(C)c1CCC(=O)NC(C)c1ccc2c(c1)OCCO2 (configuration not stated),21.6%
11,COc1ccc(CNCCSc2nnnn2C)cc1OC,49%
12,Clc1ccc(OCCCNCc2ccccc2)c2ccccc12,49.3%
13,COC(=O)c1ccc(/C=C(\C#N)C(=O)NC(C)c2ccccc2)cc1 (configuration not stated),23.2%
14,O=C(Nc1ccc2oc(-c3ccccc3)nc2c1)c1ccco1,86.7% (active)
15,CN(C)C(=N)c1n[nH]nc1SCc1ccccc1,19.9%
16,CCOc1ccc(N2C(=O)CC(N)C2=O)cc1 (configuration not stated),64.3% (active)
17,CCc1cccc2c(C(=O)COC(=O)c3ccccc3)c[nH]c12,40%
18,CCOC(=O)c1c(C)[nH]c(N=Nc2cccc(C)c2)c1C,46.4%
19,Cc1ccc(C(=O)NCc2ccco2)cc1S(=O)(=O)Nc1cccc(Cl)c1,25.1%
20,Cc1ccc(/C=N/NC(=O)c2ccc3nc[nH]c3c2)o1,31.1%
21,Cc1ccc(NC(=O)CN(C)C(=O)COc2cccc3cccnc23)cc1,25.3%
22,Fc1ccc(N2CCN(Cc3cnc(Oc4ccc(Br)cc4)s3)CC2)cc1,25.8%
23,COc1ccc(/C=C2\SC(N3CCc4ccccc4C3)=NC2=O)cc1,69.8% (active)
